Measurements: PubChem BioAssay AID1851 (National Center for Advancing Translational Sciences (NCATS), 2009)
Several values for one entry are separate records, joined by “and”; a condition that tells them apart may be missing. Equal values may be shown once. Out of some 16,000 compounds screened, about 5,100 (32%) were called active. Not shown: some 25% with an inconclusive outcome. The list shows a part of the results. Unmarked numbers belong to inactive results. Calls come from the whole dose curve; as a rule, active = well fitted curve in the direction sought with a large enough effect; inconclusive = small, poorly fitted or top-dose-only effect, or effect the other way; inactive = no such curve, though single readings can be large or run the other way.

Molecular target: Cytochrome P450 3A4 (Homo sapiens) (UniProt P08684)
Sequence (P08684 whole entry, looked up): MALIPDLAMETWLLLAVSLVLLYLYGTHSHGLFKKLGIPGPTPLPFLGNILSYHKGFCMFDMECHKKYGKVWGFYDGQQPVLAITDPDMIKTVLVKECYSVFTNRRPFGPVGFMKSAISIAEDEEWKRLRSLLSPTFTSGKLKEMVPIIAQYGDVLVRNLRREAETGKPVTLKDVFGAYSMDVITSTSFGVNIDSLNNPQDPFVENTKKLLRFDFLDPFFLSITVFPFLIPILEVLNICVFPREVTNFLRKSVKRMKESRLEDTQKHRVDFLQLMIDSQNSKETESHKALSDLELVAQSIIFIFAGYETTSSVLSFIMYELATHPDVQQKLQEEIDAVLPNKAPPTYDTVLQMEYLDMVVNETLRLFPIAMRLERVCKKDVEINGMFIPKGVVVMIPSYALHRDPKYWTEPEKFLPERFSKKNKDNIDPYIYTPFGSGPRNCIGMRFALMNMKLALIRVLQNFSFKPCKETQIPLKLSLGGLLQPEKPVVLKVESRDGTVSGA
Assay: Cytochrome panel assay with activity outcomes
Settings: recombinant CYP, pro-luciferin dealkylation, luminescence, p450-cyp3a4; series mostly up to 57.1 µM; activity, negative = inhibition: at the top concentration
Procedure: The P450 gene superfamily is involved in the metabolism and clearance of xenobiotics. This assay used various human CYP P450 isozymes to measure the dealkylation of various pro-luciferin substrates to luciferin. The luciferin is then measured by luminescence after the addition of a luciferase detection reagent. Pro-luciferin substrate concentration in the assay was equal to its KM for its CYP P450 isozyme. Inhibitors and some substrates limit the production of luciferin, and decrease measured luminescence.
NCGC Assay Protocol Summary:
1, Reagent, 2 uL, Isozyme and Pro-Luciferin
2, Library compounds, 23 nl, 40 uM to 0.24 nM dilution series
3, Controls, 23 nl, Isozyme specific inhibitor
4, Reagent, 2 uL, NADPH regeneration solution
5, Incubation time, 60 min, Isozyme specific temperature
6, Reagent, 4ul, Detection reagent
7, Incubation time, 20 min, Isozyme specific temperature
8, Detection, 1 sec, ViewLux luminescent read
The luciferase-based P450-GloTM Screening Systems were obtained from Promega (Madison, WI) for CYP 1A2 (V9770), CYP 2C9 (V9790), CYP2 C19 (V9880), CYP 2D6 (V9890), and CYP 3A4 Luciferin-PPXE (V9910) and were adapted for 1,536-well microplates and an automated protocol. The control compounds furafylline for 1A2 (F124), sulfaphenazole for CYP 2C9 (S0758), ketoconazole for CYP 2C19 (K1003), quinidine for 2D6 (Q3625), and ketoconazole for 3A4 (K1003) were purchased from Sigma Aldrich (St. Louis, MO). Recombinant P450 enzymes were obtained from baculovirus constructs expressed in insect cells (BD/Gentest).
Medium-binding white solid Kalypsys plates used. Mixtures kept on ice. 1A2: 10 nM 1A2, 100 uM Luc-ME, 100 mM KPO4; 2C9: 10 nM 2C9, 100 uM Luc-H, 25 mM KPO4; 2C19: 5 nM 2C19, 10 uM Luc-H EGE, 50 mM KPO4; 2D6: 5 nM 2D6, 30 uM Luc-ME EGE, 100 mM KPO4; 3A4: 10 nM, 25 uM Luc-PPXE. All amounts are reflected in their final concentration, working concentration is 2x.
NADPH regeneration solution: 1.3 mM NADP+, 3.3 mM glucose-6-phosphate, 3.3 mM MgCl2, 0.4 U/mL glucose-6-phosphate dehydrogenase for all isozymes, 200 mM KPO4 for 3A4. Mixture prepared at RT but kept on ice during automated run.
RT incubation in auxilliary plate hotel for 1A2, 2D6, and 3A4; 37C for 2C9 and 2C19.
Keywords: P450, CYP1A2, CYP2C19, CYP2C9, CYP2D6, CYP3A4, Luciferase, MLSMR, MLSCN, NIH Roadmap, qHTS, NCGC
% is set by controls: 0 for no effect and ±100 for the full control effect.

Structure (SMILES) | AC50 | activity, negative = inhibition
NC(N)=NCCC[C@H](N)C(=O)O | – | inactive
C[N+]1(C)[C@@H]2CC(OC(=O)[C@@H](CO)c3ccccc3)C[C@@H]1[C@H]1O[C@H]12 (stereo not given in full) | – | 2.59% [at 11.4 µM]
NC[C@H](CP(=O)(O)O)c1ccc(Cl)cc1 | – | -3.38%
CC1(C)N=C(N)N=C(N)N1c1cccc(C(=O)Nc2ccc(S(=O)(=O)F)cc2)c1 | – | 17.5% [at 11.4 µM]
COC(=O)[C@H](N)CCCN=C(N)N[N+](=O)[O-] | – | inactive
CNCCc1c[nH]c2ccc(O)cc12 | – | -6.65%
CN1C(=O)CCS(=O)(=O)[C@@H]1c1ccc(Cl)cc1 | – | -19.6% [at 25.6 µM]
C1CCc2nnnn2CC1 | – | -7.33%
C[N+]1([O-])[C@@H]2CC[C@H]1CC(OC(=O)[C@@H](CO)c1ccccc1)C2 (stereo not given in full) | – | -4.21% [at 25.6 µM]
Fc1ccccc1CCNCc1cccc(Cl)c1Cl | 0.631 µM (active) | –
CC(N)Cc1ccccc1Sc1ccc(O)cc1 (stereo not given) | – | 13.2% [at 2.29 µM]
CCC(=O)Nc1ccc(N2CCN(CC)CC2)c(Cl)c1 | – | -23.4%
CC(C)[C@@H]1CN[C@H](C(=O)O)[C@@H]1CC(=O)O | – | -9.31%
COC(=O)c1c(C)ccc2c(O)c3c(cc12)C(=O)c1c2c(cc(O)c1C3=O)[C@@]1(C)O[C@@](C)(O2)[C@@H](O)[C@H](N(C)C)[C@H]1O | – | -1.78% [at 11.4 µM]
NN=C(N)N | – | -9.75%
O=P(O)(O)c1ccccc1 (tested in a mixture with another compound) | – | -7.35% [at 11.4 µM]
Oc1ccc2c3c1O[C@H]1c4[nH]c5c(c4C[C@@]4(O)[C@@H](C2)N(CC2CC2)CC[C@]314)C[C@]1(O)[C@H]2Cc3ccc(O)c4c3[C@@]1(CCN2CC1CC1)[C@@H]5O4 | – | -17.9%
OC1(c2ccc(F)cc2)CCNC1 (stereo not given) | – | -2.52%
C[C@H](N)[C@@H](O)c1ccccc1 | – | 0.449% [at 25.6 µM]
COc1cc2c3cc1Oc1c(O)c(OC)cc4c1[C@@H](Cc1ccc(cc1)Oc1cc(ccc1O)C[C@H]3N(C)CC2)N(C)CC4 | – | -12.1% [at 11.4 µM]

Structure (SMILES) | AC50 | activity, negative = inhibition
N#C/C(=C\c1ccc(O)c(O)c1)C(N)=S | 12.6 µM (active) and 15.8 µM (active) | –
NCCc1c[nH]c2ccc(OC(=O)C(=O)O)cc12 | – | -35.7% [at 11.4 µM]
Cc1ccccc1-c1cncnc1NCCc1cnc[nH]1 | 0.631 µM (active) | –
CCN1CCN(Cc2cc(OC)c(OC)cc2[N+](=O)[O-])CC1 | – | 16.1%
O=C(c1cc2cc3ccc(Cl)cc3nc2o1)N1CCC2(CC1)OCCO2 | – | -25.6%
CN(C)CCCc1c[nH]c2ccccc12 | – | -0.0212% [at 11.4 µM]
c1csc(CN2CC3(CCNCC3)C2)n1 | – | -12.1%
Cn1c(=O)c2[nH]cnc2n(C)c1=O.[CH2-][C@H](Cc1cccc2cc(C(=O)O)c(=O)oc12)OC.[Hg].[OH-] | – | 12.4% [at 11.4 µM]
O=C(COc1ccc2ccccc2c1)N1CCN(CC2CC3C=CC2C3)CC1 (stereo not given) | 12.6 µM (active) | –
COCCNC(=S)NC1CC2CCCC(C1)N2Cc1cccs1 (stereo not given) | – | -1.58%
c1cc(C2N3CCCN2CC3)ccn1 (stereo not given) | – | -11.6% [at 11.4 µM]
N[C@H](Cc1o[nH]c(=O)c1Cl)C(=O)O | – | -20.3%
CC(C)CNC(=S)NC1CC2CCCC(C1)N2Cc1ccco1 (stereo not given) | – | 2.91% [at 2.29 µM]
CCCCc1nc2ccccc2c(=O)n1-c1ccc(Cl)cc1[N+](=O)[O-] | – | 15.8%
CCOC(C(=O)OCCCN(CC)CC)(c1ccccc1)c1ccccc1 | 0.708 µM (active) | –
C[C@@H]1OC=C2[C@@H](O)[C@H]3O[C@H]3C(=O)[C@@]23[C@H]1[C@H]1C2=C([C@@H](O)[C@H]4O[C@@H]4C2=O)[C@@H]3O[C@@H]1C | – | -18.6% [at 11.4 µM]
C[C@H](Br)C(=O)N[C@H](CO)C(=O)O | – | 8.21% [at 11.4 µM]
CCN1C[C@]2(C)CC[C@H](O)[C@@]34[C@@H]5CC6[C@@H](OC)C[C@@](O)([C@@H]5[C@@H]6O)[C@H](C[C@@H]23)[C@H]14 | – | -7.01% [at 25.6 µM]
CC1(C)CCC(C)(C)c2c1ccc(O)c2Cc1c(O)ccc2c1C(C)(C)CCC2(C)C | – | -26.4% [at 11.4 µM]
O=C1C2CCN(CC2)C1(CO)CO | – | inactive

Structure (SMILES) | AC50 | activity, negative = inhibition
O=C1Nc2ccc(I)cc2/C1=C/c1cc(Br)c(O)c(Br)c1 | 5.01 µM (active) | –
Cc1oc(-c2ccccc2F)nc1CS(=O)CC(=O)N1CCC2(CC1)OCCO2 (stereo not given) | 25.1 µM (active) | –
NC[C@@H](O)CSP(=O)(O)O | – | 2.73% [at 11.4 µM]
Cc1cccc(N2C(=O)NC(=O)/C(=C\c3cnn(-c4ccccc4)c3)C2=O)c1 | – | 8.31% [at 2.29 µM]
C[C@H](c1ccccc1)N1CCN([C@@H](C)c2ccccc2)CC1 | – | -13.4% [at 11.4 µM]
CC[C@H]1C(=O)OC[C@H]1Cc1cncn1C | 10 µM (active) and 3.16 µM (active) | –
COc1ccc(OCC(=O)Nc2ccc(Cl)cc2C(=O)c2ccccc2)cc1 | 2.24 µM (active) | –
Cc1cc(C)cc(NC(=S)NC2CC3CCC(C2)N3Cc2ccco2)c1 (stereo not given) | – | inactive
c1ccc2c(c1)Sc1ccccc1N2C[C@H]1CN2CCC1CC2 | – | -6.51% [at 11.4 µM]
CCC1(CC)C(=O)C=CNC1=O | – | -11.7% [at 25.6 µM]
O=C(NC1CCCCC1)NC1CC2CCC(C1)N2Cc1nnnn1Cc1ccc2c(c1)OCO2 (stereo not given) | 3.16 µM (active) | –
COc1ccc(C(=O)OC2C[C@H]3CC[C@@H](C2)N3C)cc1OC (stereo not given in full) | – | -8.39% [at 25.6 µM]
CCC1C(=O)OCC1Cc1cncn1C (stereo not given) | 15.8 µM (active) | –
CN1CC[C@@]2(CCCN(C(=O)Oc3ccccc3)C2)C1 | 12.6 µM (active) | –
CC(C)c1ccc(C(c2c(O)c3ccccc3oc2=O)c2c(O)c3ccccc3oc2=O)cc1 | – | -28.5% [at 11.4 µM]
CCCCc1nc2ccccc2c(=O)n1-c1ccccc1[N+](=O)[O-] | 15.8 µM (active) | –
CCSCC[C@H](N)C(=O)O | – | 5.54% [at 11.4 µM]
N#CCCN | – | -6.05%
COc1ccc(C(=O)c2c(C)n(CCN3CCOCC3)c3cc(I)ccc23)cc1 | 5.01 µM (active) | –
C=C(C)[C@H]1CN[C@H](C(=O)O)[C@@H]1CC(=O)O | – | -13.9%
